Inconclusive results are not listed. Calls of active or inactive are those of the source. Calls come from the whole dose curve.
% is set by controls: 0 for no effect and ±100 for the full control effect.

This assay in a line: qHTS assay to identify small molecule agonists of the hypoxia (HIF-1) signaling pathway - cell viability counter screen (AID 1224844). Note: nearly all actives have a fitted effect of over 50% in size. The conditions noted are these: HRE-bla ME-180 viability, CellTiter-Glo luminescence, 17 h; series mostly up to 76.8 µM; activity change, negative = cytotoxicity: at the top concentration. From the text:
National Center for Advancing Translational Sciences [NCATS]
NIH Chemical Genomics Center [NCGC]
U.S. Environmental Protection Agency [EPA]
National Institutes of Environmental Health Sciences [NIEHS]
National Toxicology Program [NTP]
U.S. Food and Drug Administration [FDA]
Hypoxia-inducible factor-1 (HIF-1) is the major hypoxia-regulated transcription factor that controls cellular responses to low oxygen concentration. HIF-1 is composed of two subunits: hypoxia responsive HIF-1-alpha and constitutively expressed HIF-1-beta, which is also known as aryl hydrocarbon receptor nuclear translocator. During hypoxic conditions, HIF-1-alpha heterodimerizes with HIF-1-beta and translocates into the nucleus where the HIF-1 complex binds to the hypoxia-response element (HRE) and activates expression of target genes such as VEGF (vascular endothelial growth factor). The HIF-1 pathway is essential to normal growth and development, and is involved in the pathophysiology of cancer, inflammation, and ischemia.
Using a beta-lactamase reporter-gene under control of the hypoxia response element, a cell-based assay [CellSensor(TM) HRE-bla ME-180 from Life Technologies, Carlsbad, CA] was used to measure hypoxia-induced signaling. Tox21 10K library compounds were measured for their ability to induce the reporter gene activity. The cytotoxicity of the Tox21 compound library against HRE-bla ME-180 cell line was tested in parallel by measuring cell viability using CellTiter-Glo assay (Promega, Madison, WI) in the same assay wells.
Tox21 Assay Protocol Summary:
HRE-bla ME-180 cells were dispensed at 2,000 cells per well in 6 uL of assay medium containing 0.5% dialyzed FBS into black wall/clear-bottom 1536-well plates using a Multidrop Combi (Thermo Scientific, Waltham, MA) dispenser. After the assay plates were incubated at 37C and 5% CO2 for 5 hrs, 23 nL of compounds dissolved in DMSO, positive controls or DMSO only was transferred to each well of the assay plate using a Pintool station (Kalypsys, San Diego, CA). The assay plates were incubated at 37C and 5% CO2 for 17 hrs. One uL of LiveBLAzerTM B/G FRET substrate (CCF4-AM) (Life Technologies) was added to each well using a Flying Reagent Dispenser (FRD, Aurora Discovery, San Diego, CA). After 2 hr incubation at room temperature, fluorescence intensity (405 nm excitation, 460 nm and 530 nm emissions) was measured using an Envision plate reader (PerkinElmer, Shelton, CT). For cytotoxicity, 4 ul/well of CellTiter-Glo reagent was added into the assay plates using an FRD. After 30 min incubation at room temperature, the luminescence intensity was measured using a ViewLux plate reader (PerkinElmer).
A general note: Quantitative high-throughput screening tests each substance at several concentrations.
`CN1CCC[C@@H]1c1cccnc1`: the “activity change, negative = cytotoxicity” value is 6.14% [at 35.3 µM] (inactive).

As to `CCCCCCCCCC=O`, the “activity change, negative = cytotoxicity” value was -0.752% (inactive).

Consider `Nc1ccc(C(=O)N2CC3CC(CN(Cc4ccccc4)C3)C2)cc1`, for which the “activity change, negative = cytotoxicity” value is -5.64% [at 35.3 µM] (inactive).

For `NC1CCN(c2nc3c(cc2F)c(=O)c(C(=O)O)cn3-c2ccc(F)cc2F)C1` (stereo not given), the “activity change, negative = cytotoxicity” value is 7.51% [at 35.3 µM] (inactive).

Turning to `Cn1c(=O)c2c(ncn2CC(O)CO)n(C)c1=O` (stereo not given), the “activity change, negative = cytotoxicity” value is 0.0332% [at 35.3 µM] (inactive).

Turning to `CC(=O)OC/C=C/c1ccccc1`, the “activity change, negative = cytotoxicity” value was 1.96% (inactive).

With `CC(C)(Oc1ccc(Cl)cc1)C(=O)OCCCOC(=O)C(C)(C)Oc1ccc(Cl)cc1`, the “activity change, negative = cytotoxicity” value was 6.14% [at 35.3 µM] (inactive).

Take `O=C(C(=O)c1ccc(Br)cc1)c1ccc(Br)cc1`: the activity change, negative = cytotoxicity is -11.6% [at 15.8 µM] (inactive).

Turning to `Cc1cc(CC(=O)O)c(C)n1-c1ccc(Cl)cc1`, the “activity change, negative = cytotoxicity” value was -14.2% [at 35.3 µM] (inactive).

With `c1ccc(CNCc2ccccc2)cc1`, the “activity change, negative = cytotoxicity” value was 4.54% (inactive).

In the case of `CC(=O)c1c(C)c([N+](=O)[O-])c(C(C)(C)C)c([N+](=O)[O-])c1C`, the “activity change, negative = cytotoxicity” value was 7.8% (inactive).

Turning to `CCCCCc1ccc(N)cc1`, the “activity change, negative = cytotoxicity” value was 8.62% (inactive).

For the compound `COC(=O)C(C)=O`, the “activity change, negative = cytotoxicity” value was -4.61% (inactive).

As to `CCCCCCCCCC(=O)OCC`, the “activity change, negative = cytotoxicity” value was -0.509% (inactive).

Turning to `CCCCOc1cc(C(=O)OCCN(CC)CC)ccc1N`, the “activity change, negative = cytotoxicity” value is 2.11% [at 35.3 µM] (inactive).

As to `FC(F)(F)C(F)(F)C(F)(F)C(F)(F)C(F)(F)C(F)(F)CCI`, the “activity change, negative = cytotoxicity” value was 0.0316% [at 35.3 µM] (inactive).

For `CCOC(=O)C1=NN(c2ccccc2)C(=O)C1`, the “activity change, negative = cytotoxicity” value is -1.36% (inactive).

For `CCN(CC)CCOc1ccc2c(c1)C(=O)c1cc(OCCN(CC)CC)ccc1-2`, the “activity change, negative = cytotoxicity” value was -2.09% [at 35.3 µM] (inactive).

With `CNS(=O)(=O)Cc1ccc2[nH]cc(CCN(C)C)c2c1`, the “activity change, negative = cytotoxicity” value is -2.49% [at 35.3 µM] (inactive).

In the case of `N=C(N=C(N)N)N1CCOCC1`, the “activity change, negative = cytotoxicity” value is -2.45% [at 35.3 µM] (inactive).

Turning to `CC(C)CC=O`, the “activity change, negative = cytotoxicity” value is 0.798% (inactive).

As to `C=CC[N+]1([C@H]2C[C@H]3[C@@H]4CC[C@H]5C[C@H](OC(C)=O)[C@@H](N6CCCCC6)C[C@]5(C)[C@H]4CC[C@]3(C)[C@H]2OC(=O)CC)CCCCC1`, the “activity change, negative = cytotoxicity” value was 0.274% [at 35.3 µM] (inactive).

Take `CC(C)(C)c1cc(O)c(C(C)(C)C)cc1O`: the “activity change, negative = cytotoxicity” value is -6.5% (inactive).

With `C=C(C)C(=O)OCCN(C)C`, the “activity change, negative = cytotoxicity” value is -1.81% (inactive).

`CN1CCN(C2=Nc3cc(Cl)ccc3Nc3ccccc32)CC1`: the “activity change, negative = cytotoxicity” value is -2.25% [at 35.3 µM] (inactive).

`CCOC(=O)[C@H](CCc1ccccc1)N[C@H]1CCc2ccccc2N(CC(=O)O)C1=O`: the “activity change, negative = cytotoxicity” value is -13.5% [at 35.3 µM] (inactive).

Take `CCCCCCCC/C=C\CCCCCCCC(N)=O`: the “activity change, negative = cytotoxicity” value was -21.4% (inactive).

`O=C(O)C1CCC(C(=O)O)CC1` (stereo not given): the “activity change, negative = cytotoxicity” value was 11.4% (inactive).

Take `CC(=O)N(CC(=O)N(C)C)c1ccccc1`: the “activity change, negative = cytotoxicity” value is -1.39% [at 35.3 µM] (inactive).

On to `O=C(O)C(c1ccc(Cl)cc1)c1ccc(Cl)cc1`, for which the “activity change, negative = cytotoxicity” value is -16.8% (inactive).

Turning to `CN1CCN(C2=Nc3ccccc3Sc3ccc(Cl)cc32)CC1`, the “activity change, negative = cytotoxicity” value was -6.59% [at 35.3 µM] (inactive).

As to `O=C(CC(=O)c1ccccc1)c1ccccc1`, the “activity change, negative = cytotoxicity” value was -21.2% (inactive).

In the case of `S=C(S)NCCNC(=S)S`, the “activity change, negative = cytotoxicity” value is -2.05% (inactive).

Regarding `ClC(Cl)(Cl)c1ccc(C(Cl)(Cl)Cl)cc1`, the “activity change, negative = cytotoxicity” value was -2.28% (inactive).

For `Cc1nc2ccccc2n1Cc1ccc(Cl)cc1`, the “activity change, negative = cytotoxicity” value is 12.4% [at 35.3 µM] (inactive).

In the case of `Oc1ccc(Cc2ccccc2)cc1`, the “activity change, negative = cytotoxicity” value is -0.862% (inactive).

With `CC[C@H](C)[C@H](N)C(=O)O`, the “activity change, negative = cytotoxicity” value was 2.58% [at 35.3 µM] (inactive).

On to `CC(CN)CCCN` (stereo not given), for which the “activity change, negative = cytotoxicity” value is 9.36% (inactive).

For the compound `O=C(c1ccc(O)cc1)c1ccc(O)cc1`, the “activity change, negative = cytotoxicity” value was 6.64% (inactive).

On to `Oc1ccc2c(c1)OCO2`, for which the “activity change, negative = cytotoxicity” value is -0.344% (inactive).

These data come from PubChem BioAssay (Tox21).
